Several values for one entry are separate records, joined by “and”; a condition that tells them apart may be missing. Identical values can stand only once. Over roughly 5,400 compounds, “IFI” has its median near 2; the highest 2% begin near 22. Only a selection was taken, and the highest values are over-represented in it overall.

A short description of this assay: NOVARTIS: Inhibition Frequency Index (IFI) - the number of HTS assays where a compound showed > 50% inhibition/induction, expressed as a percentage of the number of assays in which the compound was tested. It is filed as functional.
Compound `CCc1c2ccc(C)n2cc[n+]1CC` displayed an IFI of 6.02%. As to `Cc1ccc(Nc2nc(NCc3ccccc3)c3ccccc3n2)cc1`, the IFI was determined as 0%.

In turn, `Cc1ccc(C(=O)C(C)[n+]2ccc(N(C)C)cc2)cc1` (stereo not drawn) came in with an IFI of 0%. For the compound `Oc1ccc(-c2ccnc3cc(Cl)ccc23)cc1CNCC1(O)CCCCC1`, the IFI amounted to 2.59%. In turn, `CCCCOc1cccc(C(=O)N(Cc2cccs2)c2ccc(OC)cc2)c1` showed an IFI of 0%. Turning to `COc1ccc(NC(=O)C2c3ccccc3C(=O)N(C3CCCC3)C2c2cccs2)cc1Cl` (stereo not drawn), the IFI amounted to 6.25%. With `CC[n+]1c(/C=C/C=C2\N(C)c3ccccc3C2(C)C)n(-c2ccccc2)c2cc(Cl)ccc21` the figure was 33.3%; with `CC(C)C[C@@H](NC(=O)[C@H](C)NC(=O)CNC(=O)[C@@H](NC=O)C(C)C)C(=O)N[C@@H](C)C(=O)N[C@@H](C(=O)N[C@H](C(=O)N[C@@H](C(=O)N[C@@H](Cc1c[nH]c2ccccc12)C(=O)N[C@H](CC(C)C)C(=O)N[C@@H](Cc1c[nH]c2ccccc12)C(=O)N[C@H](CC(C)C)C(=O)N[C@@H](Cc1c[nH]c2ccccc12)C(=O)N[C@H](CC(C)C)C(=O)N[C@@H](Cc1c[nH]c2ccccc12)C(=O)NCCO)C(C)C)C(C)C)C(C)C`, 27.6%; with `Cc1occc1C(=O)NN=C/C(Cl)=C/c1ccccc1`, 7.69%.

`CCN1/C(=C/C=C/c2sc3ccccc3[n+]2CC)Sc2ccccc21` showed an IFI of 21.7%. As for `COc1ccc(C2Nc3ccc4ccccc4c3C3=C2C(=O)CC(C)(C)C3)cc1Br` (stereo not drawn), the IFI was determined as 0%.

As to `COc1ccc([N+](=O)[O-])cc1NC(=O)C(C)Nc1ccc(N(C)C)cc1` (stereo not drawn), the IFI turned out to be 6.25%.

As to `C=CCN1C=CC(=Cc2sc3ccccc3[n+]2C)c2ccccc21`, the IFI is 17.6%. `CC(C)COc1ccc(C(=O)N/C(=C/c2ccccc2)C(N)=O)cc1` yielded an IFI of 0%. Turning to `CCOc1ccc(S(=O)(=O)N=C2C=C(Nc3ccc(O)cc3)C(=O)c3ccccc32)cc1`, the IFI turned out to be 15.4%.

`CC[n+]1c(/C=C/C=C2\N(C)c3ccccc3C2(C)C)n(-c2ccccc2)c2ccc(C)cc21`: the IFI came to 21.4%. For the compound `CC[n+]1c(/C=C/C=C2\N(C)c3ccccc3C2(C)C)n(CCCOC(C)=O)c2ccccc21`, the IFI was 14.3%. In turn, `COc1ccc2c(c1)C(C)=CC(C)(C)N2C(=O)CSc1nnc(-c2ccc(C)cc2)o1` returned an IFI of 0%. As for `CC(C)(C)OCCN(CC(O)CN(Cc1ccccc1)C(=O)NC(c1ccccc1)c1ccccc1)S(=O)(=O)c1ccccc1` (stereo not drawn), the IFI worked out at 0.935%.

In turn, `COc1ccc(S(=O)(=O)N=C2C=C(Nc3ccccc3OC)C(=O)c3ccccc32)cc1` came in with an IFI of 23.1%. With `CC(=O)N(C1=C(N2CCOCC2)C(=O)c2ccccc2C1=O)c1cccc(Cl)c1` the figure was 0%; with `Cc1cccc(C)c1NC(=O)N1CCN(C(=O)c2nc(-c3ccccc3)nc(C)c2C(=O)OC(C)C)CC1C` (stereo not drawn), 2.8%; with `O=S(=O)(NCCCCNc1ccnc2cc(Cl)ccc12)c1ccc(F)cc1`, 1.85%.

`O=S(=O)(Nc1cc(Sc2nc[nH]n2)c(O)c2ccccc12)c1ccc(F)cc1` displayed an IFI of 23.1%. In the case of `O=C(N/C(=C/C=C/c1ccccc1)C(=O)N1CCCCC1)c1ccc([N+](=O)[O-])cc1`, the IFI is 0.685%.

`O=C(NN=Cc1ccc(O)cc1O)c1ccncc1` came in with an IFI of 2.73%. Consider `C[n+]1c(C=CNc2ccccc2)n(-c2ccccc2)c2ccc(Cl)cc21`, for which the IFI worked out at 12.5%. With `COc1ccc(S(=O)(=O)N=C2C=C(Nc3ccccc3)C(=O)c3ccccc32)cc1` the figure was 0%; with `CCCCNC(=O)NC(Cc1c[nH]c2ccccc12)C(=O)NC1CCCCC1` (stereo not drawn), 4.21%. In the case of `O=C(c1ccc2nc(N3CCCCC3)sc2c1)N1CCN(Cc2ccc3c(c2)OCO3)CC1`, the IFI worked out at 2.86%. For `CC[n+]1c(C=CN(C)C)sc2ccccc21`, the IFI is 4.62%.

`Cc1oc2c(cc(NS(=O)(=O)c3ccc(F)cc3)c3ccccc32)c1C(=O)OCc1ccccc1` yielded an IFI of 0%.

`N#CC(c1ccc(C(F)(F)F)cc1)c1ccc2c(C(F)(F)F)cc(C(F)(F)F)nc2n1` (stereo not drawn) gave an IFI of 26.3%. With `CCN1C(=Cc2sc3cc(NC(C)=O)ccc3[n+]2CC)C=Cc2cc(C)ccc21` the figure was 7.69%; with `COc1ccccc1NC1=CC(=NS(=O)(=O)c2ccc(F)cc2)c2ccccc2C1=O`, 15.4%; with `Cc1ccc(CSCc2ccc(C(=O)NC3CC3)o2)cc1`, 0%. The compound `COc1cccc(C(=O)Oc2ccccc2-c2nc3cc(C)ccn3c2NC(C)(C)CC(C)(C)C)c1` displayed an IFI of 3.74%. Regarding `CC(=O)N(Cc1ccc(F)cc1)C1=C(NCCc2ccccc2)C(=O)c2ccccc2C1=O`, the IFI was 8.33%. Turning to `c1ccc(CSc2nnc3c(n2)[nH]c2ccccc23)cc1`, the IFI was 0% and 3.82%. `Oc1ccc(C=NN=C(Nc2ccccn2)c2ccccn2)c(O)c1` showed an IFI of 23.1%.

`CN(C)c1ccc(/C=C/C(=O)NC(=O)c2ccccc2O)cc1` had an IFI of 10.6%. The result for `CC(=O)N(Cc1ccc(F)cc1)C1=C(NCc2ccccc2)C(=O)c2ccccc2C1=O` reads 23.1%; that for `CC[n+]1c(C=CC=C2N(C)c3ccccc3C2(C)C)sc2ccccc21`, 28.6%. The result for `COc1ccc(OC)c(NC(=O)c2cnn3c(C(F)(F)F)cc(-c4ccc(OC)c(OC)c4)nc23)c1` reads 2.38%. Compound `CC(=O)Nc1ccc(NC2=CC(=NS(=O)(=O)c3ccccc3)c3ccccc3C2=O)cc1` came in with an IFI of 7.69%. With `CC[n+]1c(/C=C/C=C2\N(C)c3ccccc3C2(C)C)n(-c2ccccc2)c2ccc(Cl)cc21` the figure was 21.4%. Turning to `c1ccc(CSc2scnc2[P+](c2ccccc2)(c2ccccc2)c2ccccc2)cc1`, the IFI came out at 27.8%. The compound `CC1CN(C(=O)C(Cc2c[nH]c3ccccc23)NC(=O)C(c2ccccc2)c2ccccc2)CCN1C(=O)NCc1ccccc1` (stereo not drawn) registered an IFI of 0%. Turning to `COc1ccc(CCNc2nc(NCCCn3ccnc3)ncc2C(=O)NCC(C)C)cc1OC`, the IFI stood at 1.92%. With `COc1cc(C2C(C(=O)OCC(C)C)=C(C)NC3=C2C(=O)CC(c2ccccc2)C3)cc(Br)c1O` (stereo not drawn) the figure was 4.65%; with `CCC(=O)CC(O)C[C@@H](C)C[C@H](NC(=O)[C@@H]1C[C@H](C)CN1C(=O)/C=C/[C@@H](C)CC)C(=O)N[C@H](C(=O)NC(C)(C)C(=O)N[C@@H](CC(C)C)C(=O)N[C@@H](CC(C)C)C(=O)NC(C)(C)C(=O)NC(C)(C)C(=O)NCCC(=O)N[C@@H](C)CN(C)C)[C@H](O)C(C)C` (stereo partly drawn), 12.1%; with `CC[n+]1c(/C=C2\C=Cc3cc(C)ccc3N2C)ccc2cc(C)ccc21`, 15.4%. In turn, `Cc1ccc2nc(-c3ccc(O)cc3)oc2c1` showed an IFI of 7.14%.

The values are drawn from ChEMBL document CHEMBL1156829.
